The results in this text go back to the OligoGym collection.
Note: reference of the scale not given here.

In one assay the target is GATA4. As to the kind of experiment: pooled miR-30 sensor sort-seq; sequence = guide strand. The settings on record: shRNA.
On to TAAAACAGAATCTTGGTTCAAA, for which the sensor-assay potency score (higher = more potent) was 0.268.

In the case of TTCTGAGAAGTCGTCAAACATA, the sensor-assay potency score (higher = more potent) is -1.72.

On to TTCTGTTGTGTTGTGTTTGTTT, for which the sensor-assay potency score (higher = more potent) was -0.142.

TCAAACATATCGAGATTGGGGT registered a sensor-assay potency score (higher = more potent) of 0.14.

As to TTAGCAGTCGTCTTCTTTCCAG, the sensor-assay potency score (higher = more potent) was -0.572.

For the sequence TTTGCTATCCTCCAAGTCCCAG, the sensor-assay potency score (higher = more potent) was -0.913.

In the case of GAAGTCGTCAAACATATCGAGA, the sensor-assay potency score (higher = more potent) is -1.84.

With TTGATGGGACGCATCTCCTCGC, the sensor-assay potency score (higher = more potent) was -0.611.

Turning to TGGAGCTTCATGTAGAGGCCGC, the sensor-assay potency score (higher = more potent) was -0.527.

TCGACTTCAAGTTTCTTCCCAG returned a sensor-assay potency score (higher = more potent) of 0.0228.

The target of a further assay is GCKR. The description is as above. The settings on record: shRNA.
With TTCTGGTTAAACATGTCACTGT, the sensor-assay potency score (higher = more potent) came out at 0.368.

With TTCTTCTCCAGACTGGTGCTGA, the sensor-assay potency score (higher = more potent) is -0.0469.

On to TATCATCTGACAGTGGCTGGGG, for which the sensor-assay potency score (higher = more potent) was 0.728.

Turning to TGTCGGAATGTTGAACTCCAGT, the sensor-assay potency score (higher = more potent) was -1.08.

TAGCAGTCGAACAATGTTCTCA: the sensor-assay potency score (higher = more potent) is -0.15.

In the case of TTCGCTGTAGAGTCTCTGGTAT, the sensor-assay potency score (higher = more potent) was determined as 0.0176.

With TAGGTCGAGAGCAAGAACTCTC, the sensor-assay potency score (higher = more potent) was -0.283.

As for TTCCTTCTCATGTGCAACCTGG, the sensor-assay potency score (higher = more potent) is -0.464.

As for ATCTGCTTTGTCTAGATCCTGG, the sensor-assay potency score (higher = more potent) was -0.482.

Turning to TTTGTCTAGATCCTGGGTCAGT, the sensor-assay potency score (higher = more potent) was -0.835.

As for TTTGGTGCTTAGCTCACGCTGG, the sensor-assay potency score (higher = more potent) was -0.0787.

On to TAGCTCACGCTGGAACTTCTGG, for which the sensor-assay potency score (higher = more potent) is -0.719.
